For assay [1], the system named is Vero E6 infected with SARS-CoV-2. Kind of assay: morphology score (similarity to uninfected cells); higher = more like uninfected cells. The following applies: 24 h.
The test system is the same in assay [2]. Kind of assay: SARS-CoV-2 infection rate relative to infected DMSO; higher = more infection, active = 60 or less. Particulars: 24 h.

Turning to `COc1ccc(N2CCOCC2)c2sc(NC(=O)N3CCC(C)(O)CC3)nc12` [tozadenant] (10 µM), the morphology score in assay [1] worked out at 0.275. In assay [2], the SARS-CoV-2 infection rate is 97% (inactive).

Regarding `CC(=O)[C@H]1CC[C@H]2[C@@H]3CCC4=CC(=O)CC[C@]4(C)[C@H]3CC[C@]12C` [progesterone] (10 µM), the morphology score in assay [1] turned out to be 0.206. The SARS-CoV-2 infection rate in assay [2] was 96% (inactive).

As to `CN(C)C(=O)Oc1cccc([N+](C)(C)C)c1` [neostigmine] (10 µM), the morphology score in assay [1] was -0.107. Further, the SARS-CoV-2 infection rate in assay [2] is 112% (inactive).

With `CC(C)Oc1cccc(CC(=O)N2CCC[C@](CC[N+]34CCC(c5ccccc5)(CC3)CC4)(c3ccc(Cl)c(Cl)c3)C2)c1` (10 µM), in assay [1], the morphology score was determined as 0.0196. In assay [2], the SARS-CoV-2 infection rate was 110% (inactive).

Take `CC[N+]1(C)CCCC(OC(=O)C(O)(c2ccccc2)c2ccccc2)C1` (stereo not given) [pipenzolate] (10 µM): in assay [1], the morphology score is 0.153. In addition, the SARS-CoV-2 infection rate in assay [2] was 98% (inactive).

In the case of `Cn1cc(-c2cnc3ccc4ccc(CS(=O)(=O)NCc5ccccn5)cc4c(=O)c3c2)cn1` (10 µM), the morphology score in assay [1] turned out to be 0.0342. Further, the SARS-CoV-2 infection rate in assay [2] is 106% (inactive).

In assay [1], `N=C(N)NS(=O)(=O)c1ccc(N)cc1` [sulfaguanidine] (10 µM) returned a morphology score of 0.00117. Moreover, the SARS-CoV-2 infection rate in assay [2] was 108% (inactive).

Turning to `COc1cc2cc(c1Cl)N(C)C(=O)C[C@H](OC(=O)C(C)C)[C@]1(C)O[C@@H]1[C@H](C)[C@@H]1C[C@@](O)(NC(=O)O1)[C@H](OC)/C=C/C=C(\C)C2` [ansamitocin-p-3] (0.833333 µM), the morphology score in assay [1] is -0.108. For the same compound, in assay [2], the SARS-CoV-2 infection rate is 114% (inactive).

With `CC(=O)N(CC(O)CN(C(C)=O)c1c(I)c(C(=O)NCC(O)CO)c(I)c(C(=O)NCC(O)CO)c1I)c1c(I)c(C(=O)NCC(O)CO)c(I)c(C(=O)NCC(O)CO)c1I` (stereo not given) [iodixanol] (10 µM), the morphology score in assay [1] was -0.0966. For the same compound, the SARS-CoV-2 infection rate in assay [2] is 114% (inactive).

For the compound `C[S+](CC[C@H](N)C(=O)O)C[C@H]1O[C@@H](n2cnc3c(N)ncnc32)[C@H](O)[C@@H]1O` (stereo not given in full) [ademetionine] (10 µM), the morphology score in assay [1] was 0.0625. For the same compound, the SARS-CoV-2 infection rate in assay [2] was 96.5% (inactive).

Turning to `CCn1c2ccccc2c2cc(CNC)ccc21` (10 µM), the morphology score in assay [1] came to 0.514. Besides, the SARS-CoV-2 infection rate in assay [2] was 56% (active).

`Nc1nc(Nc2ccc(S(N)(=O)=O)cc2)nn1C(=O)c1c(F)cccc1F` (0.833333 µM): the morphology score in assay [1] was -0.114. Also, in assay [2], the SARS-CoV-2 infection rate was 120% (inactive).

Compound `C=CCN1CC[C@]23c4c5ccc(O)c4O[C@H]2C(=O)CC[C@@]3(O)[C@H]1C5` (10 µM) displayed a morphology score in assay [1] of -0.209. For the same compound, the SARS-CoV-2 infection rate in assay [2] was 114% (inactive).

As to `Nc1nc(/C(=C/CC(=O)O)C(=O)N[C@@H]2C(=O)N3C(C(=O)O)=CCS[C@H]23)cs1` [ceftibuten] (10 µM), in assay [1], the morphology score was found to be 0.161. Also, the SARS-CoV-2 infection rate in assay [2] is 103% (inactive).

In turn, `O=C(/C=C/c1ccc(CN(CCO)CCc2c[nH]c3ccccc23)cc1)NO` [dacinostat] (0.833333 µM) gave a morphology score in assay [1] of 0.00104. Further, the SARS-CoV-2 infection rate in assay [2] is 104% (inactive).

Take `CCCCN1CCC(CCC(=O)c2cc(Cl)c(N)cc2OC)CC1` (10 µM): the morphology score in assay [1] turned out to be 0.237. Further, the SARS-CoV-2 infection rate in assay [2] was 95% (inactive).

In assay [1], `O=c1ccn([C@@H]2O[C@H](CO)[C@@H](O)[C@H]2O)c(=O)[nH]1` [uridine] (10 µM) showed a morphology score of 0.318. In assay [2], the SARS-CoV-2 infection rate is 96.5% (inactive).

`CN(C)CCn1nnnc1SCC1=C(C(=O)O)N2C(=O)[C@@H](NC(=O)Cc3csc(N)n3)[C@H]2SC1` [cefotiam] (10 µM): in assay [1], the morphology score worked out at 0.212. Further, in assay [2], the SARS-CoV-2 infection rate was 100% (inactive).

For `COc1ccc(CN(CCN(C)C)c2ncccn2)cc1` [thonzylamine] (10 µM), in assay [1], the morphology score was 0.0251. The SARS-CoV-2 infection rate in assay [2] is 110% (inactive).

Regarding `COc1ccc2cccc(CCNC(C)=O)c2c1` [agomelatine] (10 µM), the morphology score in assay [1] turned out to be 0.11. In assay [2], the SARS-CoV-2 infection rate was 114% (inactive).

In assay [1], `Cc1[nH]c2ccccc2c1CCNC(=O)c1cccs1` (10 µM) had a morphology score of 0.142. Further, the SARS-CoV-2 infection rate in assay [2] was 103% (inactive).

For `CCN(c1cc(C#CCN2CCOCC2)cc(C(=O)NCc2c(C)cc(C)[nH]c2=O)c1C)[C@H]1CC[C@H](N(C)CCOC)CC1` (10 µM), the morphology score in assay [1] is 0.163. The SARS-CoV-2 infection rate in assay [2] was 100% (inactive).

In the case of `Cc1nnc2ccc(-c3cccc(C(F)(F)F)c3)nn12` (10 µM), the morphology score in assay [1] is -0.183. In addition, the SARS-CoV-2 infection rate in assay [2] was 104% (inactive).

`CC(C)C[C@H](NC(=O)[C@@H](Cc1c[nH]c2ccccc12)NC(=O)[C@H](Cc1ccc(O)cc1)NC(=O)[C@H](CO)NC(=O)[C@H](Cc1c[nH]c2ccccc12)NC(=O)[C@H](Cc1c[nH]cn1)NC(=O)[C@@H]1CCC(=O)N1)C(=O)N[C@@H](CCCNC(=N)N)C(=O)N1CCC[C@H]1C(=O)NCC(N)=O` [triptorelin] (10 µM) displayed a morphology score in assay [1] of -0.0195. Further, in assay [2], the SARS-CoV-2 infection rate is 110% (inactive).

In assay [1], `Cc1cc(C)c2c(N)c(C(=O)NCc3ccc(Cl)cc3)sc2n1` (10 µM) showed a morphology score of 0.0846. Besides, in assay [2], the SARS-CoV-2 infection rate was 99% (inactive).

Take `Clc1ccc(C(c2ccc(Cl)cc2)C(Cl)(Cl)Cl)cc1` (10 µM): the morphology score in assay [1] amounted to 0.0848. Also, in assay [2], the SARS-CoV-2 infection rate is 106% (inactive).

For the compound `O=C(CCCCCCC(=O)Nc1cccnc1)NO` [pyroxamide] (0.833333 µM), the morphology score in assay [1] worked out at 0.0384. The SARS-CoV-2 infection rate in assay [2] was 104% (inactive).

The compound `COc1ccc2c(C)nc(Nc3nc(C)c(C)c(O)n3)nc2c1` [madrasin] (10 µM) had a morphology score in assay [1] of 0.0439. Also, the SARS-CoV-2 infection rate in assay [2] is 107% (inactive).

In assay [1], `NCCNc1ccc(NCCN)c2c1C(=O)c1ccncc1C2=O` [pixantrone] (10 µM) had a morphology score of 0.328. In addition, the SARS-CoV-2 infection rate in assay [2] is 71% (inactive).

As to `Cc1noc(C)c1-c1ccc(-c2cc(C(N)=O)c(NC(N)=O)s2)c(O[C@H]2CCNC2)c1` (10 µM), in assay [1], the morphology score was 0.0267. The SARS-CoV-2 infection rate in assay [2] was 104% (inactive).

On to `CCC[C@@H]1C[C@@H](C(=O)N[C@@H]([C@H]2O[C@H](SC)[C@H](O)[C@@H](O)[C@H]2O)[C@H](C)Cl)N(C)C1` (10 µM), for which, in assay [1], the morphology score is -0.131. In assay [2], the SARS-CoV-2 infection rate is 102% (inactive).

`O=C(O)c1c(Sc2ccccc2)c2cc(Cl)ccc2n1Cc1ccc(Cl)cc1` (10 µM): the morphology score in assay [1] turned out to be 0.149. Also, in assay [2], the SARS-CoV-2 infection rate is 102% (inactive).

In turn, `CC(O)COC[C@H]1O[C@@H]2O[C@H]3[C@H](O)[C@@H](O)[C@@H](O[C@H]4[C@H](O)[C@@H](O)[C@@H](O[C@H]5[C@H](O)[C@@H](O)[C@@H](O[C@H]6[C@H](O)[C@@H](O)[C@@H](O[C@H]7[C@H](O)[C@@H](O)[C@@H](O[C@H]8[C@H](O)[C@@H](O)[C@@H](O[C@H]1[C@H](O)[C@H]2O)O[C@@H]8COCC(C)O)O[C@@H]7COCC(C)O)O[C@@H]6COCC(C)O)O[C@@H]5COCC(C)O)O[C@@H]4COCC(C)O)O[C@@H]3COCC(C)O` (stereo partly drawn) [hydroxypropyl-beta-cyclodextrin] (10 µM) had a morphology score in assay [1] of 0.254. In addition, the SARS-CoV-2 infection rate in assay [2] was 99% (inactive).

The compound `Nc1c(S(=O)(=O)O)cc(Nc2cccc3ccccc23)c2c1C(=O)c1ccccc1C2=O` (10 µM) displayed a morphology score in assay [1] of 0.145. Also, in assay [2], the SARS-CoV-2 infection rate was 112% (inactive).

Consider `Nc1nccs1` [aminothiazole] (10 µM), for which the morphology score in assay [1] is 0.0165. Moreover, in assay [2], the SARS-CoV-2 infection rate is 104% (inactive).
